The list is not random: actives were taken first. Their share in the collection is about 6.2%.
FMDV antiviral: blocks foot and mouth disease virus; AID 1159524; FMDV antiviral cell-based qHTS; Potency, µM (titrated, usually from 57.9 µM), without a hit: top-dose activity change, negative = inhibition, usual class: inhibitors; hit rate 1.2% among 410,000; calls by dose curve; tested in HEK293T cells; note: read-out not given here; potency is the fitted concentration of half-maximal effect; nearly all actives have a fitted effect of over 45% in size
LASV entry inh: blocks Lassa virus binding to or entry into cells | Lassa virus pseudotype entry inhibition, cell reporter | Potency, µM (highest dose often 37.9 µM), without a hit: at the top dose activity change, negative = inhibition, most hits filed as inhibitors | hit rate 1.2% among 300,000; calls by dose curve; tested in HEK293 cells; note: potency is the fitted concentration of half-maximal effect; nearly all actives have a fitted effect of over 50% in size
HCMV antiviral: blocks human cytomegalovirus replication; HFF cells, HCMV-luciferase reporter, 72 h; hits give low values; activity change, negative = inhibition, % at 57.5 µM; hit rate 4.5% among 410,000; in the data active = activity change below about -60%; inconclusive = no clear call, values can overlap the other calls; inactive = above about -39%
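Steps: HFFs plated, 16 h 37C; compounds added; HCMV-luciferase added to MOI 1 PFU/cell; 72 h 37C; OneGlo reagent, 5 min room temperature; luminescence read, normalized to controls.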
Marburg entry inh: inhibitors of Marburg virus binding or cell entry; Marburg virus pseudotyped entry inhibition, cell reporter; Potency, µM (highest dose often 37.8 µM), inactives show top-dose activity change, negative = inhibition, usual class: inhibitors; hit rate 1.8% among 300,000; calls by dose curve; tested in HEK293 cells; note: potency is the fitted concentration of half-maximal effect
Starred values were filed as active, the others as inactive; ? = inconclusive; . = no result shown; [ ] = another dose, or the depositor's remark. % is set by controls: 0 for no effect and ±100 for the full control effect.

SMILES	FMDV antiviral	LASV entry inh	HCMV antiviral	Marburg entry inh
Cc1oc(-c2ccccc2NC(=O)C2CCC2)nc1CNC(=O)c1ccccn1	-6.2%	.	.	.
C=C(C)CN(CC)c1nc(N)c2c(N)nc3c(c2c1C#N)CC(=O)N3C12CC3CC(CC(C3)C1)C2	?	?	-69.4*	2.51µM*
COc1cccc(CNc2ncnc3sc(C(=O)N4CCOCC4)c(C)c23)c1OC	-14.2%	.	.	.
Cc1ccsc1C(=O)C1CCCN(Cc2cnc(N3CCOCC3)s2)C1 (stereo unspecified)	25.1µM*	?	-33.5	?
Cn1nnnc1Sc1ncnc2scc(-c3ccc(C#N)cc3)c12	28.2µM*	.	-94.1*	.
CCOC(=O)c1c(C)[n+](-c2ccc(C)cc2)c(CC)c2cc(OC)c(OC)cc12	-22.9%	.	-81.3*	.
COC(=O)c1cccc(N2C(=O)C[C@](Sc3ccc(OC)cc3)(C(=O)N3CCN(c4ncccn4)CC3)[C@H]2c2ccc(OC)cc2)c1	.	.	-25.0	.
CSc1ncccc1C(=O)NCC1Cc2cc(-c3cnccn3)ccc2O1 (stereo unspecified)	-7.6%	.	.	.
COC(=O)c1ccccc1-c1cc(C)cc2c1OC(CNC(=O)c1ccn(C)n1)C2 (stereo unspecified)	10.4%	.	.	.
CCN1CCN(C2=C(NS(=O)(=O)c3ccccc3)C(=O)c3ccccc3C2=O)CC1	?	.	-62.1*	.
O=C(Nc1ccc([N+](=O)[O-])cc1)Nc1ccc(OC(F)F)c(Cl)c1	25.1µM*	14.6µM*	-101.3*	?
O=C1/C(=C/c2ccccc2)CCC1C1CCCC1 (stereo unspecified)	22.2%	?	-33.6	?
CCCOc1ccc(NC(=O)CC2C(=O)N(c3ccc(C)cc3)C(=O)N2C(C)C)cc1 (stereo unspecified)	-4.3%	?	19.9	.
Cc1c(Cl)cccc1NC(=O)CCS(=O)(=O)c1cccc2nsnc12	1.8%	-18.0%[46.1 µM]	-12.1	8.4%[46.1 µM]
C(=C\c1sc(Nc2ccccc2)n[n+]1-c1ccccc1)/c1ccccc1	6.31µM*	.	-3.7	.
CNC(=O)CN(c1ccc(C23CC4CC(CC(C4)C2)C3)cc1)S(C)(=O)=O	-20.5%	-5.9%	-60.4*	?
COc1cccc(-c2cc3nc4c(c(NCC(C)(C)CN(C)C)n3n2)CCCC4)c1	-5.7%	?	-69.1*	?
CC(=O)c1cccc(NS(=O)(=O)c2ccc(N/C=C\C(=O)c3ccc(C)cc3)cc2)c1	?	-3.2%	-2.1	?
CCC(C)(C)n1nnnc1CN(Cc1ccc(Cl)cc1)Cc1ccco1	?	-8.9%	-63.6*	?
Cc1nn(C)c(C)c1NS(=O)(=O)c1ccc(N2CCCC2=O)cc1	?	?	-62.0*	?
COc1ccc(-c2nc(-n3c(C)c(C(C)=O)c(C(C)=O)c3C)sc2C)cc1OC	-27.8%	3.3%	47.7	-21.0%
COc1ccc2[nH]cc(CCNc3ncnc4ccc(-c5ccc6c(c5)OCO6)cc34)c2c1	0.0%	.	.	.
O=C(Nc1nnc(SCC(=O)N2CCCc3ccccc32)s1)c1cccc2ccccc12	-24.9%	-4.3%	-37.9	2.7%
CCOC(=O)C1(Cc2cccc(OC)c2)CCN(Cc2ccc(OC)c(OC)c2)CC1	-26.3%	?	-27.4	4.47µM*
O=C(CCc1c[nH]c2ccccc12)N1CCC(n2c(C3CCCO3)nc3cc(C(F)(F)F)ccc32)CC1 (stereo unspecified)	-5.6%	.	.	.
SMILES	FMDV antiviral	LASV entry inh	HCMV antiviral	Marburg entry inh
CCN(CC)CCn1c(=N)n(CCO)c2ccccc21	-4.5%	0.2%	16.9	-4.0%
NS(=O)(=O)c1ccc(CCNc2nn3c(-c4ccc(F)c(Cl)c4)cnc3s2)cc1	?	.	-75.2*	.
CC(C)c1nnc(NC(=O)c2nc(S(=O)(=O)Cc3ccccc3F)ncc2Cl)s1	28.2µM*	.	-111.1*	.
Cc1ccc(-c2cc(C(=O)NCc3ccccc3)c3c(-c4ccc(C)cc4)[nH]nc3n2)cc1	-14.3%	16.1%[46.1 µM]	8.3	.
COc1cccc(NC(=S)Nc2cc(C)cc(C)n2)c1	53.3%	7.7%	-66.8*	?
Cc1[nH]c2ccccc2c1C1(O)C(=O)N(Cc2ccccc2Cl)c2ccccc21 (stereo unspecified)	?	?	?	-2.2%[46.1 µM]
CCOc1ccc(CN(C)C(=O)CCc2ccc(S(=O)(=O)N3CCCCCC3)cc2)cc1	?	.	-60.4*	.
CC(C)N=C(NS(=O)(=O)c1ccccc1)C(Cl)(Cl)Cl	0.0%	?	-98.2*	?
O=c1[nH]c(SCCOc2cccc3ccccc23)nc2ccccc12	0.4%	?	?	2.82µM*
Nc1nc(F)nc2c1ncn2[C@@H]1O[C@H](CO)[C@@H](O)[C@H]1O	?	.	-95.8*	.
COc1cc(CCNC2=CC(=O)c3ncccc3C2=O)ccc1O	39.8µM*	?	0.0	?
O=C(Cn1c(SCc2cccc(F)c2)nc2cccnc21)Nc1ccc(F)c(Cl)c1	-16.7%	-0.3%[46.1 µM]	-72.6*	.
CCc1ccc(C(=O)c2cn(CC(=O)Nc3ccc4c(c3)OCO4)c3ccc(Cl)cc3c2=O)cc1	-18.2%	16.0%[46.1 µM]	-6.5	11.1%[46.1 µM]
CCOc1ccc(NC(=O)COc2ccc(C(=O)NCCc3ccccc3)cc2)cc1	-4.6%	?	-80.5*	-26.0%
COC(=O)c1cc(NC(=O)CN(c2ccccc2OC)S(=O)(=O)c2ccccc2)ccc1Cl	?	?	-28.2	?
CCOC(=O)C1CCN(C(=O)c2cc3ccc4ccc(C)[nH]c4c3n2)CC1	25.2%	12.8%[46.1 µM]	71.5	.
Cc1cccc(-c2nc(CSCC(=O)N3CCN(c4ccccn4)CC3)c(C)o2)c1	15.8µM*	?	-66.2*	?
Cc1ccc(NC(=S)N/N=C/c2ccc([N+](=O)[O-])s2)cc1	?	17.8µM*	-74.3*	?
Cn1nc(C(C)(C)C)cc1C(=O)NCc1cc(F)cc2c1OCOC2	12.6µM*	.	-71.6*	.
COc1ccc(S(=O)(=O)N2CCC(C(=O)NCc3ccncc3)CC2)cc1Cl	-7.3%	-7.9%[46.1 µM]	8.0	5.1%[46.1 µM]
O=c1cc(-c2ccccc2)[nH]c2nc3ccccc3n12	-39.5%	?	220.3	5.8µM*
CC(=O)c1c(C)[nH]c(C(=O)OCc2c(F)cccc2Cl)c1C	?	?	-61.5*	?
Cc1ccc(-c2ccc(/C=C3\C(=O)ON=C3c3ccccc3)o2)c([N+](=O)[O-])c1	-8.9%	2.0%	-94.5*	?
Cn1cc(Br)cc1-c1ncc(Cc2c[nH]c(N)[n+]2C)o1	.	.	-19.5	.
COc1cccc(C2CC(=O)Nc3cc4c(cc32)OCO4)c1OC(C)C (stereo unspecified)	?	-28.9%[46.1 µM]	?	?
SMILES	FMDV antiviral	LASV entry inh	HCMV antiviral	Marburg entry inh
COc1ccccc1NC(=O)CN1C(=O)CCSc2ccccc21	-3.6%	.	29.8	-2.2%[46.1 µM]
COC(=O)c1c(C)[nH]c(C(=O)OCc2ccc(F)cc2)c1C	24.1%	-29.8%	87.2	-9.5%
COc1cc(/C=C/C(=O)OCC(=O)N2CCCc3ccccc32)ccc1OCC#N	14.7%	.	-5.2	.
O=C(CSc1nc(=O)[nH]c2c1CCCC2)NCc1ccccc1Cl	-11.0%	6.0%[46.1 µM]	-6.6	.
CC(=O)c1ccccc1-c1csc2ncnc(Sc3nnnn3C)c12	-16.5%	.	?	.
CC1(C(=O)NS(=O)(=O)c2ccc(Cl)cc2)CCN1C(=O)Cc1cccs1 (stereo unspecified)	-5.0%	.	-34.8	.
CCOC(=O)c1ccc(NC(=O)Cn2nc(SC)c(S(=O)(=O)c3ccc(Cl)cc3)c2N)cc1	?	?	-104.5*	?
